Bioassay records from PubChem.
Hits are enriched below; roughly 4% of the tested compounds scored in any of these assays.
CF NFkB block = inhibitors of cystic fibrosis induced NF-kB; AID 588850; actives 0.86% (n = 360,000); KKLEB NF-kB-GFP reporter, PAF-induced, GFP fluorescence overnight; inhibition, % at 5 µM;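 active means at least 50% inhibition at 5 µM, scaled per plate between neutral and stimulator controls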;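 further: PAF is a Pseudomonas aeruginosa culture filtrate used as stimulus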
KKLEB tox = reduces viability of KKLEB cystic fibrosis airway cells | KKLEB CF airway cells viability, ATPlite luminescence, overnight; hits give low values; cells stimulated with P. aeruginosa culture filtrate | activity change (cytotoxicity), % at 5 µM | actives 0.36% (n = 360,000);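 active means corrected activity change at or below -50% at 5 µM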
TWEAK Fn14 block = inhibitors of TWEAK-Fn14 interaction signaling; actives 2% (n = 360,000); inhibition, % at 10 µM; TWEAK-stimulated Fn14 reporter cells, luciferase luminescence, 8 h; in the data active means inhibition above about 50%
HIF-2a inh = blocks HIF-2a reporter activity; AID 624352; inhibition, % at 18.8 µM; 786-0 RCC cells HIF-2a reporter, luciferase luminescence, overnight; actives 0.72% (n = 360,000);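 active means inhibition of the luminescence signal of 40% or more relative to plate controls, in a single-dose primary screen at 18.75 µM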
TROY signal inh = inhibitors of TROY-dependent NF-kB signaling | inhibition, % at 10 µM | Q293 LMP1-TROYcd NF-kB luciferase reporter, 4 h | actives 0.98% (n = 360,000) | AID 1347056;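 active means compounds whose plate-normalised and pattern-corrected inhibition of the luciferase reporter signal at the single screening dose is 50% or more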
Peg3 promoter = reduces Peg3 promoter-driven luciferase expression in HeLa | actives 1.7% (n = 360,000) | HeLa PEG-Prom luciferase reporter, luminescence, overnight | inhibition, % at 20 µM;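 active means inhibition of at least 50% at 20 µM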
Hits are given with their value; . = inactive; / = not tested or not shown; ! = a repeat was not active.

SMILES | CF NFkB block | KKLEB tox | TWEAK Fn14 block | HIF-2a inh | TROY signal inh | Peg3 promoter
Cc1ccc(-c2nn3c(C)nnc3s2)cc1NC(=O)c1ccc(-c2cccc(Cl)c2)o1 | . | . | . | . | . | .
NC(=O)c1sc2nc3c(c(-c4ccco4)c2c1N)CCC3 | 75.9 | . | . | . | . | .
COc1ccc(OC(F)(F)F)cc1CC1(C)C(=O)Nc2c(Cl)ccc(Cl)c21 (configuration not stated) | . | . | . | . | . | .
CC(=O)N1C[C@H]2CON(C)[C@H]2C[C@H]1c1ccc(-c2ccc(C#N)cc2)cc1 | . | . | . | . | . | .
O=C(Nc1ccc(-c2nc3cccnc3s2)cc1)c1ccco1 | . | . | 57.8 | . | . | .
CC(C)(C)c1ccc(C(=O)N2CCC2(C)C(=O)NCCC#N)cc1 (configuration not stated) | . | . | . | . | . | .
O=C(NCCCc1ccccc1)C1CC(=O)N(c2ccc3c(c2)OCCO3)C1 (configuration not stated) | . | . | 71 | . | . | .
O=C(NC1CCCCCC1)c1cc2ccccc2oc1=O | . | . | 54 | . | . | .
CC1CN(c2nc(Nc3ccccc3F)nc(N)c2[N+](=O)[O-])CC(C)O1 (configuration not stated) | . | . | . | . | . | .
CCC(=O)Nc1ccc(Nc2nc(C)c([N+](=O)[O-])c(Nc3ccc(NC(=O)CC)cc3)n2)cc1 | . | . | . | . | . | 53
O=C(COc1ccc(Cl)cc1Cl)NC(=O)NC1CCCC1 | . | . | . | . | . | .
CCC(NC(=O)Nc1nnc(C(F)(F)F)s1)(C(F)(F)F)C(F)(F)F | 58 | -51 | . | . | 64 | .
COc1ccc(NC(=O)Nc2cc(C)ccn2)cc1 | . | . | . | . | . | .
Oc1c(C=Nc2ccccc2Cl)[nH]c2ccccc12 | . | . | . | . | 52 | .
Cn1c(N)c(C(=O)COC(=O)c2ccccc2C(=O)c2ccc(Cl)cc2)c(=O)n(C)c1=O | . | . | . | . | . | .
CC(=O)C1=NN(c2ccccc2)C(c2ccc3c(c2)OCO3)N1c1ccc(N2CCOCC2)cc1 (configuration not stated) | . | . | . | . | . | .
C=CCNC(=O)/C(C#N)=C/c1c(C)nn(-c2ccc(Cl)cc2)c1Cl | . | . | 51 | . | . | .
O=C(Nc1ccon1)c1nc[nH]c1C(=O)N1CCN(c2ccccc2)CC1 | . | . | . | . | . | .
CC1CNC(=S)N(c2ccccc2)C1=O (configuration not stated) | . | . | . | . | . | 62
COc1ccccc1N1CCN(C(=O)CSc2nc3ccccc3[nH]2)CC1 | . | . | . | . | . | .
Cc1nc(N2CCN(c3ccccn3)CC2)c2c(C)c(C(=O)N3CCN(c4ccc(F)cc4)CC3)sc2n1 | . | . | . | . | . | 58
CSCCC(NC(=O)c1ccccc1Cl)C(=O)NCCOc1ccc(C)cc1 (configuration not stated) | . | . | . | . | . | .
CCn1c(SCC(=O)Nc2nc(-c3ccccc3)cs2)nnc1-c1ccccc1 | . | . | 54 | . | . | .
CC(=O)Nc1ccc(N(CC(O)Cn2c3ccccc3c3ccccc32)S(=O)(=O)c2ccc(C)cc2)cc1 (configuration not stated) | . | . | . | . | . | 61
COc1ccccc1-c1cn[nH]c1-c1ccc(OCc2ccccc2)cc1O | . | . | . | . | . | .
SMILES | CF NFkB block | KKLEB tox | TWEAK Fn14 block | HIF-2a inh | TROY signal inh | Peg3 promoter
Cc1ccc(S(=O)(=O)Nc2nc(-c3ccccc3)cs2)cc1 | . | . | . | . | . | .
CCCCN(CCCC)S(=O)(=O)c1ccc(NC(=O)c2ccc([N+](=O)[O-])cc2Cl)cc1 | . | . | 63.4 | . | . | .
COc1ccc(NC(=O)CCc2nc3ccccc3c(=O)[nH]2)cc1S(=O)(=O)N1CCCCC1 | . | . | . | . | . | .
Cc1cc(C)c(S(=O)(=O)N2CCN(C(=O)c3cc(=O)[nH]c4ccccc34)CC2)c(C)c1 | . | . | . | . | . | .
CN(C)C(=O)c1nc2ccccc2s1 | . | . | . | . | . | .
O=C(O)CC1NC(=S)N(Cc2ccccc2)C1=O (configuration not stated) | . | . | . | . | . | 52.4
Cc1ccc(S(=O)(=O)N2C[C@@H](C)[C@]3(C2)[C@H](O)[C@H](OC(=O)Nc2c(C)noc2C)C[C@H]2C(=O)N(c4ccccc4)C(=O)[C@H]23)cc1 | . | . | . | . | . | .
NC(=S)NN=C1CSSC1 | 70.3 | . | . | . | . | .
CCOC(=O)c1c2c(n(-c3ccc(OC)cc3)c1C)C(=O)C(=O)c1ccccc1-2 | 82 | -91 | 107 | 83 | 61 | 102
CCc1ccc(OCC(=O)Nc2ccc3[nH]ncc3c2)cc1 | . | . | . | . | . | .
CCN(CC)CCn1c(=S)[nH]c2cc(C(=O)NCCc3ccc(OC)c(OC)c3)ccc2c1=O | . | . | . | . | . | .
O=c1[nH]c(=S)[nH]c2c1C(c1ccc(F)cc1)OC(CCC(F)(F)F)C2 (configuration not stated) | . | . | . | . | . | .
O=[N+]([O-])c1ccc(Sc2cc[n+]([O-])c3ccccc23)c([N+](=O)[O-])c1 | . | . | 77 | . | . | .
COc1ccc(NC(=O)CSc2nc3ccc(Nc4nc(N5CCOCC5)nc(N5CCOCC5)n4)cc3s2)cc1 | 56 | -50 | . | . | . | .
CCOc1ccc(Cl)cc1/C=N/NC(=O)c1ccccc1 | . | . | . | . | . | .
COc1cc2c(cc1NC(=O)CN1C(=O)NC3(CCc4ccccc43)C1=O)oc1ccccc12 (configuration not stated) | . | . | 61.8 | . | . | 57.4
CCN(CCn1cccn1)C(=O)C1CCC(=O)N(CC2CCCCC2)C1 (configuration not stated) | . | . | . | . | . | .
O=C(NC(=S)/C(=C1\CCCCCN1)[N+](=O)[O-])c1ccccc1 | . | . | 99 | . | 87 | .
Cc1c(C(=O)N2CCN(c3ccccc3)CC2)sc2ncnc(N3CCN(c4ccccn4)CC3)c12 | . | . | . | . | . | 56
CS(=O)(=O)N(CCc1ccccc1)CC(=O)NCc1ccco1 | . | . | 82 | . | / | .
CC1=NOC(=O)/C1=C\c1ccc(-c2cc(Cl)ccc2Cl)o1 | 66 | . | 101 | . | . | 101
COc1cc(-c2nc(-c3ccccn3)no2)cc(OC)c1OC | . | . | . | . | . | .
CC(=O)Nc1cccc(C(=O)OC(C)C(=O)NCc2ccc3c(c2)OCO3)c1 (configuration not stated) | . | . | . | . | . | .
COc1ccc(-c2csc(NC(=O)c3c(C)noc3C)n2)cc1F | . | . | . | . | 77 | .
CN(C(=O)C=Cc1ccco1)c1ccccc1 | . | . | . | . | . | .
SMILES | CF NFkB block | KKLEB tox | TWEAK Fn14 block | HIF-2a inh | TROY signal inh | Peg3 promoter
CN(C)CCCNc1ccc(-c2cc(Nc3cccc(Cl)c3)ncn2)cn1 | . | . | . | . | . | .
CCS(=O)(=O)N1Cc2ccccc2CC1C(=O)Nc1nc2ccccc2s1 (configuration not stated) | . | . | 81 | . | 70 | .
CCOC(=O)c1c(-c2ccccc2)oc2cc(CN(C)C)c(O)c(CN(C)C)c12 | . | . | . | . | . | 67.8
CC1CNC(=S)N(c2ccc(F)cc2)C1=O (configuration not stated) | . | . | . | . | . | .
O=C(Nc1ccc(Cl)c(S(=O)(=O)N2CCOCC2)c1)c1cc2ccccc2oc1=O | . | . | . | . | . | 95
N=C1SCC(=O)N1c1ncc(Cc2ccccc2Cl)s1 | . | . | 100 | . | . | .
